# RORg inh: ROR gamma (mouse) transcription inhibition; Potency, µM (titrated, usually from 53.6 µM), without a hit: at the top dose activity change, negative = inhibition, most hits filed as inhibitors; actives 5.4% (n = 310,000); P51450; Drosophila S2 Gal4-RORgamma UAS-luciferase reporter, 20 h; AID 2551; note: % is set by controls: 0 for no effect and ±100 for the full control effect; nearly all actives have a fitted effect of over 60% in size
# Target sequence (P51450 whole entry, looked up, the tested form may be a part): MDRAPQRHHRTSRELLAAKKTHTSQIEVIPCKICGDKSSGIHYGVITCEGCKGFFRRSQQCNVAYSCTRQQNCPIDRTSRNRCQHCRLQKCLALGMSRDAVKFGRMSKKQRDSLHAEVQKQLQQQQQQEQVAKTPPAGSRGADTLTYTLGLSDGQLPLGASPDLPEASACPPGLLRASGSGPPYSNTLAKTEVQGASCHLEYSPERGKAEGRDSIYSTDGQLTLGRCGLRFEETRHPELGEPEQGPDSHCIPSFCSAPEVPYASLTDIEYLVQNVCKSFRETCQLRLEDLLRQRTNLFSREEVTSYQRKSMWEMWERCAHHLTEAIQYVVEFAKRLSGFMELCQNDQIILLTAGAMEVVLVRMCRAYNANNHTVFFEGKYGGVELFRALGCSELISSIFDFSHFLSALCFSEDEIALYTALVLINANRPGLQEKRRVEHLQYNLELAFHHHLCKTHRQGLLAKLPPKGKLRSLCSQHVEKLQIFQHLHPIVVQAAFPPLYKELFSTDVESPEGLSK
#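 Drosophila S2 cells stably expressing Gal4-DBD/mouse RORγ fusion under metallothionein promoter plus UAS-luciferase; compound 1 h, then 700 uM CuSO4 induction for 20 h at ambient temperature; inhibition read as reduced luminescence.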
# ATXN viability: viability counter-screen for ATXN expression inhibitors | S2 cells (HEK-293 line with an ATXN2-luciferase reporter) viability, CellTiter-Fluor protease fluorescence, 24 h | actives 0.49% (n = 400,000) | Potency, µM (highest dose often 56.7 µM), most hits filed as cytotoxic | AID 651635; note: nearly all actives have a fitted effect of over 40% in size
# TGFb SMAD3 inh: TGF-b pathway inhibition; Potency, µM (highest dose often 46.1 µM), for the others: at the top dose activity, negative = inhibition, actives largely listed as inhibitors; actives 1.2% (n = 410,000); HepG2 CAGA-GFP TGF-b/SMAD3 reporter, GFP fluorescence, 18 h; TGF-beta stimulated, 500 pg/mL final; AID 588855; note: % is set by controls: 0 for no effect and ±100 for the full control effect; nearly all actives have a fitted effect of over 65% in size
#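 Read-out: total well GFP (ex488/em500-530) summed from mean per-cell fluorescence. Cells: HEPG2 CAGA-GFP, 1% FBS DMEM, 18 h at 37 degrees C with 500 pg/mL final TGF-beta. Unstimulated wells served as the full-inhibition control; stimulated DMSO wells = 0%.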
# VP16 counter: Gal4-VP16 reporter inhibition counter-screen; Potency, µM (highest dose often 53.6 µM), for the others: top-dose activity, negative = inhibition, usual class: inhibitors; actives 3.5% (n = 310,000); Drosophila S2 Gal4-VP16 UAS-luciferase, luminescence, 20 h;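 note: Gal4-VP16 expression switched on by copper sulfate through the metallothionein promoter; % is set by controls: 0 for no effect and ±100 for the full control effect; nearly all actives have a fitted effect of over 50% in size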
# HepG2 viability: kills HepG2 cells in TGF-b inhibitor counter-screen; HepG2 CAGA-GFP viability, ATP luminescence, 18 h; actives 0.76% (n = 410,000); Potency, µM (titrated, usually from 46.1 µM), inactives show at the top dose activity change, negative = cytotoxicity, usual class: cytotoxic; AID 588856
#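 HepG2 CAGA-GFP cells (1000/well, DMEM with 1% FBS) received compound, then TGF-beta at 500 pg/mL final, and were incubated 18 hours at 37 degrees C. Viability was read by CellTiter-Glo luminescence. Media-only wells were set as complete cell-killing and DMSO as no toxicity.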
# ATXN2 expr inh: inhibitors of ATXN2 expression; HEK-293 ATXN2-luciferase reporter, luminescence, 24 h; Potency, µM (series often up to 57 µM), inactives show at the top dose activity change, negative = inhibition, hits mostly inhibitors; actives 0.72% (n = 360,000); AID 1745845; note: % is set by controls: 0 for no effect and ±100 for the full control effect; nearly all actives have a fitted effect of over 55% in size
#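 ATXN2-luciferase reporter cells (luciferase flanked by upstream and downstream ATXN2 gene portions) were treated 24 h at 37 °C with compounds at up to 57 uM. SteadyGlo luminescence gave expression; GF-AFC fluorescence gave viability.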
# The depositor's hits bear a star; i = inactive; ? = inconclusive; · = no result shown; ! = a repeat was not active; [ ] = remark or other dose. Only some compounds are listed: those with a hit (about 6.3% of all), similar ones and a draw of the others. Calls come from the whole dose curve; as a rule, active = well fitted curve in the direction sought with a large enough effect; inconclusive = small, poorly fitted or top-dose-only effect, or another doubt; inactive = no such curve, though single readings can be large; an effect the other way counts as inactive or inconclusive. Potency is the fitted concentration of half-maximal effect.
SMILES,RORg inh,ATXN viability,TGFb SMAD3 inh,VP16 counter,HepG2 viability,ATXN2 expr inh
COc1ccc(O)c(/C=N/NC(=O)c2ccc(OCc3cccc(Br)c3)cc2)c1,5µM*,?,-5%,4.5µM*,-38%,3.2µM*
Cn1c(=O)c(-c2cccc(F)c2)nc2cncnc21,-28%,·,·,-1%,·,·
Cc1ccc(C(c2c(C)n(C)n(-c3ccccc3)c2=O)c2c(C)n(C)n(-c3ccccc3)c2=O)s1,4.5µM*,i,6%,7.1µM*,-4%,?
COc1ccccc1-c1c(C)[nH]n2c(=O)c(Cc3ccccc3)c(C)nc12,14µM*,i,-16%,11µM*,4%,-28%
CCNC(=O)C1(C)CCCN(C(=O)c2ccnc(Cl)c2)C1 (stereo not drawn),·,i,-3%,·,0%,16%
COc1cc(NC(=S)NCCc2ccccc2)c(OC)cc1NC(=O)C(C)C,?,i,-12%,-28%,-20%,-18%
CN(CCOc1ccccc1)CC(=O)Nc1ccc([N+](=O)[O-])cc1Cl,6%,i,11µM*,-2%[10 µM],-82%,-10%
COc1cccc(NS(=O)(=O)c2ccc3[nH]c4c(c3c2)CCCCCC4)c1,·,i,?,·,13µM*,-23%
Cc1cccc2sc(N(Cc3cccnc3)C(=O)C3CCCCC3)nc12,·,·,10µM*,·,-41%,·
COc1ccccc1C1CC(c2cccs2)=Nc2ccccc2S1 (stereo not drawn),29%,i,?,?,6%,11%
CCc1ccc(-n2nc3ccc(NC(=O)c4cc5ccccc5o4)cc3n2)cc1,·,i,1%,·,-4%,20%
S=c1[nH]nc(-c2ccco2)n1/N=C/c1ccc(Cl)cc1,4.5µM*,i,2%,4µM*,1%,-15%
COc1ccccc1/C=C/C=N/n1c(-c2ccco2)n[nH]c1=S,0.63µM*,i,0%,2%,23%,-6%
O=C1CSC(=S)N1Cc1ccccc1,·,i,?,·,3%,·
O=C(O)c1ccc(N/N=C/c2cc3cc4c(cc3nc2Cl)OCCO4)cc1,2.5µM*,i,-26%,4µM*,-60%,-29%
C/C(=N\N=C(/N)SC1CC(=O)N(c2ccccc2)C1=O)c1cccs1 (stereo not drawn),?,i,13%,4%,2%,-9%
CCN=c1scc(C)n1/N=C/c1cc(Br)c(O)c(OC)c1,2%,·,4%,-15%[10 µM],-20%,29%
O=C(CCCN1C(=O)/C(=C/c2cccc(Br)c2)SC1=S)NCCCN1CCOCC1,10µM*,?,-19%,0%,-16%,-18%
CN(C)c1ncnc2ccc(-c3cccc(C#N)c3)cc12,0%,·,·,-4%,·,·
COc1ccc(NS(=O)(=O)c2cccc(NC(=O)c3ccc(Cl)nc3)c2)cc1,?,i,?,2.8µM*,1%,-21%[11.3 µM]
CC(C)(C)Nc1nc(Cl)nc(NC(C)(C)C)n1,-14%,i,1%,-6%,-19%,5%
COc1ccc(C2C3C=CCCC3(C)C(=O)N2Cc2ccccc2)cc1Cl (stereo not drawn),31%,·,14µM*,-17%,-43%,·
COc1cc(NCCCn2cnc(C(=O)Nc3ccc(C)c(C)c3)n2)cc(OC)c1OC,·,i,-5%,·,-1%,-2%
Cc1ccc(-c2cn3c(n2)sc2cc(C(=O)NCCCN4CCCCCC4)ccc23)cc1,·,·,-101%,·,10µM*,·
CCNC(=O)C/C(C)=N/NC(=O)C1CCCCC1,11µM*,i,19%,?,-18%,-6%
SMILES,RORg inh,ATXN viability,TGFb SMAD3 inh,VP16 counter,HepG2 viability,ATXN2 expr inh
COc1ccc(N2CCCC2=O)cc1S(=O)(=O)N1CCOCC1,·,i,-9%,·,-20%,·
O=C(NC(=S)Nc1ccccc1N1CCOCC1)c1cccc([N+](=O)[O-])c1,1.6µM*,i,-10%,4µM*,2%,-7%
Cc1cccc(NC(=S)N2CCC(NC(=O)C3CCCCC3)CC2)c1,-3%,i,30%,-5%,21%,-12%
C/C(=N\Nc1ncc(Cl)cc1Cl)c1ccccn1,0.71µM*,·,89%,14µM*,-41%,·
O=C(O)c1ccccc1NC(=O)c1cc2ccccc2oc1=O,13µM*,i,-1%,?,7%,·
O[C@@H](COc1cccc2ncccc12)CN1CCN(C2c3ccccc3[C@@H]3[C@H](c4ccccc42)C3(F)F)CC1 (stereo partly drawn),·,25µM*,·,·,·,?
CCOC(=O)c1c(C)oc2c1c(C=NCCO)c(O)c1ccccc12,11µM*,·,?,?,-35%,-8%
CCn1c(=O)c2sccc2n2c(CCC(=O)Nc3ccc(F)cc3)nnc12,·,i,-3%,·,7%,3%
NC(=O)c1ccccc1-c1nc(-n2ccnc2)c2ccccc2n1,26%,·,·,0%,·,·
COc1cccc(CN(C)C(=O)c2cnn(-c3ncc4c(n3)-c3ccccc3CCC4)c2C)c1,·,i,·,·,·,·
COc1ccc(NC(=O)CC(C)n2nc(C)cc2C)cc1Cl (stereo not drawn),·,i,2%,·,-22%,5%
COCCNc1c2c(nc3c(-c4ccccc4)c(C)nn13)CCCC2,?,i,?,-2%,-39%,-23%
Cc1cc(N/N=C/c2ccc3c(c2)OCO3)nc2ccccc12,13µM*,i,-8%,-11%,20µM*,-11%
CN(Cc1cnc2nc(N)nc(N)c2n1)c1ccc(C(=O)NC(CCC(=O)O)C(=O)O)c2ccccc12 (stereo not drawn),·,i,-21%,·,-61%,?
COc1ccccc1/C=C/C(=O)NCCC1=CCCCC1,6%,i,10%,-6%[10 µM],-2%,·
Cn1nc(C(C)(C)C)cc1C(=O)NCc1cc(F)cc2c1OCOC2,?,i,?,3.5µM*,-11%,·
COc1ccccc1C(=O)OCC(=O)NC(C)CCc1ccccc1 (stereo not drawn),31%,i,-7%,3%,-16%,-24%
Brc1cccc(-c2nnc3n2CCCCC3)c1,-11%,i,8%,-1%,-37%,-1%

# Screens (PubChem)
